Experimental data taken from PubChem BioAssay (Tox21).
Records with an inconclusive call do not appear. The source made the active and inactive calls. Unless noted, calls follow the shape of the dose curve; as a rule, active = well fitted curve in the direction sought with a large enough effect in the repeat runs; inconclusive = weak or mixed curves; inactive = no such curve, though single readings can be large; an effect the other way counts as inactive or inconclusive.

How the values were obtained:
[1] = target: Retinoic acid receptor RXR-alpha (Homo sapiens) (UniProt P19793); assay: qHTS assay to identify small molecule agonists of the RXR signaling pathway (AID 1159527; calls by dose curve; also: nearly all actives have a fitted effect of over 35% in size)
Procedure, shortened: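 Read-out: beta-lactamase FRET ratio (405 nm excitation, 460 and 530 nm emission) after 2 hr substrate loading at room temperature. Cells were RXR-alpha-UAS-bla HEK 293T treated with compounds for 16 hr in 2% charcoal-stripped FBS medium.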

[2] = qHTS assay to identify small molecule agonists of the RXR signaling pathway - cell viability counter screen (AID 1159529); also: series mostly up to about 77 µM; nearly all actives have a fitted effect of over 50% in size
Procedure, shortened: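 HEK 293T RXRa-bla cells, 2% CS-FBS; 5 h settle; cpd 16 h 37 C, 5% CO2; CellTiter-Glo 30 min RT, luminescence. Tetraoctyl ammonium bromide as positive control.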

[3] = qHTS assay to identify small molecule antagonists of the retinoid acid receptor (RAR) signaling pathway - cell viability counter screen (AID 1159551); also: nearly all actives have a fitted effect of over 35% in size
Procedure, shortened: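 Seed C3RL4 cells; next day add compound, then retinol to 1 uM final; incubate 6 h at 37 C; add CellTiter-Glo; read luminescence after 30 min at RT.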

[4] = qHTS assay to identify small molecule agonists of the retinoic acid receptor (RAR) signaling pathway (AID 1159553)
Procedure, shortened: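 Activation of retinol signaling was monitored via a RARE luciferase reporter in C3RL4 cells. After 6 hr compound treatment at 37 C, detection reagent was added for 30 min at room temperature before luminescence reading.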

[5] = qHTS assay to identify small molecule antagonists of the estrogen related receptor (ERR) signaling pathway from Tox21 library - cell viability counter screen (AID 1224834); also: nearly all actives have a fitted effect of over 30% in size
Procedure, shortened: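 CellTiter-Fluor fluorescence measured; ERR cells; 17.5 h compound incubation at 37 C; 30 min reagent step.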

[6] = target: Luciferin 4-monooxygenase (Photinus pyralis) (UniProt P08659); assay: qHTS assay to identify small molecule inhibitors of firefly luciferase (AID 1224835); also: series mostly up to about 120 µM; nearly all actives have a fitted effect of over 25% in size
Procedure, shortened: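 Quantitative HTS format; KM concentrations of both substrates. Purified P. pyralis FLuc activity quantified from luminescence images.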

[7] = qHTS assay to identify small molecule agonists of the constitutive androstane receptor (CAR) signaling pathway - cell viability counter screen (AID 1224836); also: series mostly up to about 92 µM; nearly all actives have a fitted effect of over 45% in size
Procedure, shortened: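 HepG2-CYP2B6-hCAR, 2500 cells/well, 4 h pre-incubation; cpd 15 conc + PK11195 0.75 uM final; 23 h, 37 C/5% CO2; CellTiter-Fluor, fluorescence.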

[8] = qHTS assay to identify small molecule antagonists of the constitutive androstane receptor (CAR) signaling pathway - cell viability counter screen (AID 1224837); also: series mostly up to about 92 µM; nearly all actives have a fitted effect of over 45% in size
Procedure, shortened: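 Using CellTiter-Fluor, viability is scored in HepG2 cells stably carrying hCAR and a 2.2kb CYP2B6 reporter after 23 hr compound exposure across 15 concentrations, with CITCO present at 50 nM.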

[9] = target: Nuclear receptor subfamily 1 group I member 3 (Homo sapiens) (UniProt Q14994); assay: qHTS assay to identify small molecule antagonists of the constitutive androstane receptor (CAR) signaling pathway (AID 1224838);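 also: HepG2 cells stably expressing hCAR with CYP2B6 luciferase reporter stimulated by CITCO; nearly all actives have a fitted effect of over 40% in size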; also: potency is read from the fitted curve at half-maximal effect
Procedure, shortened: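 Reporter luminescence was quantified after 24 h exposure of hCAR/CYP2B6-2.2kb double-stable HepG2 cells to compounds at 15 concentrations in the presence of 50 nM CITCO final.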

[10] = target: Nuclear receptor subfamily 1 group I member 3 (Homo sapiens) (UniProt Q14994); assay: qHTS assay to identify small molecule agonists of the constitutive androstane receptor (CAR) signaling pathway (AID 1224839);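 also: HepG2 cells stably carrying human CAR and a CYP2B6 luciferase reporter; series mostly up to about 92 µM; nearly all actives have a fitted effect of over 15% in size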
Procedure, shortened: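 HepG2-CYP2B6-hCAR cells, 2500/well, 4 h pre-incubation; compounds 15 conc.; PK11195 0.75 uM final; 24 h, 37 C/5% CO2; ONE-Glo luciferase read.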

[11] = target: Thyrotropin receptor (Homo sapiens) (UniProt P16473); assay: qHTS assay to identify small molecule agonists of the thyroid stimulating hormone receptor (TSHR) signaling pathway (AID 1224843; calls by dose curve; also: nearly all actives have a fitted effect of over 45% in size)
Procedure, shortened: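 Cell line HEK293 with TSHR; density 800/well. Exposure 30 min RT. Readout HTRF cAMP (cAMP-d2/anti-cAMP-cryptate), 1 h RT before reading.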

[12] = qHTS assay to identify small molecule agonists of the hypoxia (HIF-1) signaling pathway - cell viability counter screen (AID 1224844; calls by dose curve; also: nearly all actives have a fitted effect of over 50% in size)
Procedure, shortened: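 Multiplexed with the HRE beta-lactamase assay, this viability read used CellTiter-Glo luminescence (30 min, RT) on HRE-bla ME-180 cells treated 17 hrs with compounds in 0.5% dialyzed FBS medium.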

[13] = qHTS assay to identify small molecule agonists of H2AX (AID 1224845; active = well fitted activation curve with a large enough effect in the signal ratio in the repeat runs, not every such curve was filed as active; the % refers to the signal ratio)
Procedure, shortened: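 Wild-type CHO-K1 cells plated overnight, then exposed 3 hr at 37C to compounds at 15 concentrations (0.76% DMSO). Lysed, then HTRF anti-pH2AX(S139)-cryptate/anti-H2AX-d2 detection after 24 hr at room temperature; emissions 665 and 620 nm.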

[14] = qHTS assay to identify small molecule agonists of the hypoxia (HIF-1) signaling pathway (AID 1224846; active = well fitted activation curve with a large enough effect in the signal ratio in the repeat runs, not every such curve was filed as active; the % refers to the signal ratio)
Procedure, shortened: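 Hypoxia-pathway activation was scored as increased beta-lactamase from an HRE-controlled reporter in ME-180 cells; plated at 2,000 cells per well with 0.5% dialyzed FBS, they were exposed 17 hrs to compounds and then given CCF4-AM.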

[15] = qHTS assay to identify small molecule agonists of H2AX - cell viability counter screen (AID 1224847; calls by dose curve; also: top concentration of the series differs between compounds; nearly all actives have a fitted effect of over 30% in size)
Procedure, shortened: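 Cells plated first: CHO-K1, 1000 per well in 10% FBS medium, incubated overnight at 37C. Then 15-point compound titration added (final DMSO 0.76%) for 3 hr. Finally CellTiter-Glo added and luminescence read.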

[16] = qHTS assay to identify small molecule antagonists of the estrogen related receptor signaling pathway with the pleiotropic PPARgamma coactivator (PGC) from Tox21 10K library - cell viability counter screen (AID 1224840; active = well fitted cell-killing curve with a large enough effect in the repeat runs, not every such curve was filed as active; also: nearly all actives have a fitted effect of over 40% in size)
Procedure, shortened: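 Here the PGC/ERR cells serve as a cytotoxicity control: they are exposed to compounds for 17.5 hours at 37 C, and live-cell signal is quantified using CellTiter-Fluor fluorescence.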

[17] = qHTS assay to identify small molecule antagonists of the retinoic acid receptor (RAR) signaling pathway (AID 1159552; also: nearly all actives have a fitted effect of over 50% in size)
Procedure, shortened: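 Cells of the C3RL4 line were seeded, incubated overnight, then dosed with compounds in DMSO followed immediately by retinol (1 uM final). Six hours later luciferase detection reagent went in; signal was measured after 30 min at RT.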

[18] = qHTS assay to identify small molecule agonists of the estrogen related receptor signaling pathway with the pleiotropic PPARgamma coactivator (PGC) from Tox21 10K library (AID 1224842); also: nearly all actives have a fitted effect of over 15% in size
Procedure, shortened: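 PGC/ERR reporter cells (NTP line) were seeded 2,000 per well, rested 6 h at 37 C/5% CO2, then pin-dosed with compounds in DMSO for 18 h at 37 C; luciferase read by One-Glo luminescence after 30 min at room temperature.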
% is scaled to controls: 0 for no effect and ±100 for the full control effect.

Retinoic acid receptor RXR-alpha (Homo sapiens), sequence (P19793 whole entry, looked up): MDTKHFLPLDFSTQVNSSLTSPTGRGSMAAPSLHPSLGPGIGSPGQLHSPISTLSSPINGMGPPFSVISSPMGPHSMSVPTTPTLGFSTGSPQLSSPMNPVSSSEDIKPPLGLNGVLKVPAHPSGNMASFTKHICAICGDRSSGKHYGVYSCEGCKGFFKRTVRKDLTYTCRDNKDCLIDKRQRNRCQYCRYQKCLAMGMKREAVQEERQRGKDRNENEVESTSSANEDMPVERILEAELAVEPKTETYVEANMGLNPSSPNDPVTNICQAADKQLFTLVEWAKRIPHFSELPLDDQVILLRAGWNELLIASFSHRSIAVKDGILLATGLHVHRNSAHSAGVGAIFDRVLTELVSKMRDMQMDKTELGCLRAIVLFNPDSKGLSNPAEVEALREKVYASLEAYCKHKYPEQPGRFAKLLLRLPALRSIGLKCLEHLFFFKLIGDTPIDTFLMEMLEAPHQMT
Nuclear receptor subfamily 1 group I member 3 (Homo sapiens), sequence (Q14994 whole entry, looked up): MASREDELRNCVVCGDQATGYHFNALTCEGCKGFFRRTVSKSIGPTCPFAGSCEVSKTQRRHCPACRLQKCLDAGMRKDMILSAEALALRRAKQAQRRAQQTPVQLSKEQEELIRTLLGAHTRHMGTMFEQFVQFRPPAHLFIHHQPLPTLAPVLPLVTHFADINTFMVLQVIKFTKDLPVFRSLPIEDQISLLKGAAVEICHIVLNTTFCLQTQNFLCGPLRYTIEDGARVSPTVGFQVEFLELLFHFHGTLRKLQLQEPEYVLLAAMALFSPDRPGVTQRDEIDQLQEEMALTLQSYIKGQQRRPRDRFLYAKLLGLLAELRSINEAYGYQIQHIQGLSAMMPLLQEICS
Thyrotropin receptor (Homo sapiens), sequence (P16473 whole entry, looked up): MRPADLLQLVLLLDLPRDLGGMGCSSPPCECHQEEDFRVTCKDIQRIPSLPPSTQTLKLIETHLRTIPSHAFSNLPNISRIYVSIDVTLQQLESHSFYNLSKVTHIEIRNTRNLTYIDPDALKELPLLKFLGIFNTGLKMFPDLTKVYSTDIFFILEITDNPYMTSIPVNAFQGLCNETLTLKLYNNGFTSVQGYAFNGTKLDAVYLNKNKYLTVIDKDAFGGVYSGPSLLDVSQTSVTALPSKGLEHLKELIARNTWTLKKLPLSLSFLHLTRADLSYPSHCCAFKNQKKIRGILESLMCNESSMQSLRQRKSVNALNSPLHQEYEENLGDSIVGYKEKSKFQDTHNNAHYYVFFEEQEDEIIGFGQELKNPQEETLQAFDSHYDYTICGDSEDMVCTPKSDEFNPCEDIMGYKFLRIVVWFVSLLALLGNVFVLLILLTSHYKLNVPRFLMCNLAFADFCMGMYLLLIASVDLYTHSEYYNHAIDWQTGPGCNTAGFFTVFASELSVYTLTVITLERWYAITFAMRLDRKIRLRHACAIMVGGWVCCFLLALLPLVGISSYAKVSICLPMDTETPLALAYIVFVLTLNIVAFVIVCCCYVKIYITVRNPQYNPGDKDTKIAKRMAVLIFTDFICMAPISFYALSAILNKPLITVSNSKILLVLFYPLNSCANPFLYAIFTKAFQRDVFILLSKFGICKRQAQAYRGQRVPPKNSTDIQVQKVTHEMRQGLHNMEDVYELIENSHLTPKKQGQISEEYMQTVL
Luciferin 4-monooxygenase (Photinus pyralis), sequence (P08659 whole entry, looked up): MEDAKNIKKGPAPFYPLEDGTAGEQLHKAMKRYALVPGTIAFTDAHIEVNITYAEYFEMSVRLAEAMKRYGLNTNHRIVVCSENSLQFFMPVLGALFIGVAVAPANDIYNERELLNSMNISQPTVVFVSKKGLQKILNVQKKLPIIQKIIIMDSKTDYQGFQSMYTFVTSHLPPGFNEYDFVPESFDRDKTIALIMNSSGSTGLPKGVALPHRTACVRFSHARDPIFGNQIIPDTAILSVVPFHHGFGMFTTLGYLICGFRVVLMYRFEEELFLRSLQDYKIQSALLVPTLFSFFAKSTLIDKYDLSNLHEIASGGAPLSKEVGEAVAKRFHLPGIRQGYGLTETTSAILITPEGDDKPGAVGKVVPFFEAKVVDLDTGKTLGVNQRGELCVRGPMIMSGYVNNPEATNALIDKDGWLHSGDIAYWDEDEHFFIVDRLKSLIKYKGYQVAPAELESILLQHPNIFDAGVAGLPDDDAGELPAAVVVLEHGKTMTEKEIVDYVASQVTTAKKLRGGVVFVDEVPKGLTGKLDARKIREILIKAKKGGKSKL

CC(C)COC(=O)c1ccccc1
inactive: Potency [1] | outcome [2] | outcome [3] | Potency [4] | outcome [5] | Potency [6] | outcome [7] | outcome [8] | Potency [9] | Potency [10] | outcome [11] | outcome [12] | outcome [13] | outcome [14] | outcome [15]

CCOC(CN1CCN(CC(C)C(=O)c2ccccc2)CC1)c1ccccc1 (configuration not stated)
inactive: activation [1] -12% [at 15.8 µM] | activity change, negative = cytotoxicity [2] -11.3% [at 15.8 µM] | activity change, negative = cytotoxicity [3] 3.44% [at 19 µM] | Potency [4] | viability change, negative = cytotoxic [5] -3.03% [at 19 µM] | activity change, negative = inhibition [6] -1.09% [at 23.6 µM] | viability change, negative = cytotoxic [7] 0.779% [at 19 µM] | activity change, negative = cytotoxicity [8] 3.98% [at 19 µM] | activity, negative = inhibition [9] -25.3% [at 19 µM] | activation [10] -1.5% [at 19 µM] | viability change, negative = cytotoxic [16] -2.82% [at 19 µM] | activation [11] -4.32% [at 19 µM] | activity change, negative = cytotoxicity [12] 0.0048% [at 15.8 µM] | activation (H2AX phosphorylation) [13] -1.86% [at 31.6 µM] | activation [14] 1.68% [at 15.8 µM] | activity change, negative = cytotoxicity [15] -1.65% [at 31.6 µM]

C/C=C(\C)C(C)=O
inactive: Potency [1] | outcome [2] | outcome [3] | outcome [17] | Potency [4] | outcome [5] | Potency [6] | outcome [7] | Potency [9] | Potency [10] | outcome [16] | outcome [11] | outcome [12] | outcome [13] | outcome [14] | outcome [15]

NCc1ccc(S(N)(=O)=O)cc1
inactive: Potency [1] | outcome [2] | outcome [3] | Potency [4] | outcome [5] | Potency [6] | outcome [7] | outcome [8] | Potency [9] | Potency [10] | outcome [16] | outcome [11] | outcome [12] | outcome [13] | outcome [15]

CC1CCc2c(N3CCC(O)CC3)c(F)cc3c(=O)c(C(=O)O)cn1c23 (configuration not stated)
inactive: Potency [1] | outcome [2] | outcome [17] | Potency [4] | outcome [5] | Potency [6] | outcome [7] | outcome [8] | Potency [10] | outcome [16] | outcome [18] | outcome [11] | outcome [13] | outcome [14] | outcome [15]
active: Potency [9] 23.7 µM

CCCCC1CCC(O)CC1 (configuration not stated)
inactive: Potency [1] | outcome [2] | Potency [4] | outcome [5] | Potency [6] | outcome [7] | Potency [9] | Potency [10] | outcome [16] | outcome [12] | outcome [13] | outcome [14] | outcome [15]

C=CC(=O)CCCCC
inactive: Potency [1] | outcome [2] | outcome [3] | outcome [5] | Potency [6] | outcome [7] | outcome [8] | Potency [9] | Potency [10] | outcome [16] | outcome [11] | outcome [13] | outcome [14] | outcome [15]

CO[C@@]1(NC(=O)Cc2cccs2)C(=O)N2C(C(=O)O)=C(COC(N)=O)CS[C@@H]21
inactive: Potency [1] | outcome [2] | Potency [4] | outcome [5] | Potency [6] | outcome [7] | Potency [9] | Potency [10] | outcome [16] | outcome [11] | outcome [13] | outcome [15]
